Columns and labels:
Test in all cases: PBM binding z-score (relative to random genomic background probes); higher = stronger binding; sequences stand for … in GC…GCGATTGACAGCGTAGAATGAAGG
[1] = test system: FXR:RXRa (NR concentration 270 nM, RXRa partner concentration 90 nM)
In short: (§1)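 Binding z-scores take random background probes as their reference. They come from custom Agilent 4×180K protein-binding microarrays incubated 1 h with ligand-free nuclear receptor dimers, with antibodies against each partner (one per run) detecting binding. Scanned fluorescence was regression-normalized.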

[2] = test system: LXRa:RXRa (NR concentration 270 nM, RXRa partner concentration 90 nM)
In short: as §1

[3] = test system: LXRa homodimer (NR concentration 270 nM)
In short: as §1

[4] = test system: LXRb:RXRa (NR concentration 270 nM, RXRa partner concentration 90 nM)
In short: as §1

[5] = test system: LXRb homodimer (NR concentration 270 nM)
In short: as §1

[6] = test system: PPARa:RXRa (NR concentration 270 nM, RXRa partner concentration 90 nM)
In short: as §1

[7] = test system: PPARg:RXRa (NR concentration 180 nM, RXRa partner concentration 90 nM)
In short: as §1

[8] = test system: PPARg:RXRa 270nM:90nM, anti-RXR (NR concentration 270 nM, RXRa partner concentration 90 nM)
In short: as §1

[9] = test system: PPARg:RXRa 30nM:10nM, anti-RXR (NR concentration 30 nM, RXRa partner concentration 10 nM)
In short: as §1

[10] = test system: PPARg:RXRa 90nM:30nM, anti-RXR (NR concentration 90 nM, RXRa partner concentration 30 nM)
In short: as §1

[11] = test system: PPARg:RXRa DBDmut IVT, anti-RXR (DBD mutation: RXRa K156A/R161A, NR concentration 270 nM, RXRa partner concentration 90 nM)
In short: as §1

[12] = test system: PPARg:RXRa IVT, anti-PPARg (NR concentration 270 nM, RXRa partner concentration 90 nM)
In short: as §1

[13] = test system: PPARg DBDmut:RXRa IVT, anti-PPARg (DBD mutation: PPARg1 K132A/R137A, NR concentration 270 nM, RXRa partner concentration 90 nM)
In short: as §1

[14] = test system: PPARg DBDmut IVT, anti-PPARg (DBD mutation: PPARg1 K132A/R137A, NR concentration 270 nM)
In short: as §1

[15] = test system: PPARg homodimer (NR concentration 180 nM)
In short: as §1

[16] = test system: PXR:RXRa (NR concentration 270 nM, RXRa partner concentration 90 nM)
In short: as §1

[17] = test system: PXR homodimer (NR concentration 270 nM)
In short: as §1

[18] = test system: RARa:RXR (NR concentration 270 nM, RXRa partner concentration 90 nM)
In short: as §1

[19] = test system: RARa homodimer (NR concentration 270 nM)
In short: as §1

[20] = test system: RARb:RXRa (NR concentration 270 nM, RXRa partner concentration 90 nM)
In short: as §1

Sequence | PBM binding z-score [1] | PBM binding z-score [2] | PBM binding z-score [3] | PBM binding z-score [4] | PBM binding z-score [5] | PBM binding z-score [6] | PBM binding z-score [7] | PBM binding z-score [8] | PBM binding z-score [9] | PBM binding z-score [10] | PBM binding z-score [11] | PBM binding z-score [12] | PBM binding z-score [13] | PBM binding z-score [14] | PBM binding z-score [15] | PBM binding z-score [16] | PBM binding z-score [17] | PBM binding z-score [18] | PBM binding z-score [19] | PBM binding z-score [20]
CCTACTGGGCCATCAGTTCATTGATATCAACGTT | 0.0577 | -0.0476 | 0.218 | 0.257 | -0.567 | 1.11 | 1.34 | 2.19 | 0.638 | 1.48 | 4.11 | 3.98 | 0.61 | 0.651 | 0.245 | 1.18 | 2.78 | 0.106 | 0.0148 | 0.462
CTTGAAAGGTCGGTTGAGGTGAGTATACGGATAA | 3.64 | 2.28 | -0.0492 | 2.52 | -0.354 | 3.43 | 0.512 | 1.27 | 0.216 | 0.942 | 0.154 | 0.996 | -0.0609 | 0.067 | 0.811 | 3.33 | 0.421 | 2.5 | -0.0411 | 2.97
CCTTACGGGTCAAGGTTAGAGCACGGGTGGTACG | 5.52 | 3.41 | -0.175 | 2.64 | -0.214 | 4.92 | 4.33 | 4.83 | 1.86 | 3.37 | 1.69 | 3.34 | 0.826 | 0.266 | 2.42 | 3.08 | -0.133 | 3.92 | 0.744 | 4.13
AGAATGAGGTTATACGTAGATCAGGGAGGAAAGT | 2.22 | 1.64 | 0.0751 | 1.53 | 0.198 | 3.09 | 1.85 | 2.09 | 0.848 | 1.57 | 3.75 | 1.91 | 1.26 | 0.799 | 0.811 | 1.18 | 0.618 | 1.66 | 0.507 | 1.47
CCTACTGGGCCTAAAAGGTCATTGATGCCGATAA | 4.02 | 4.65 | 4.1 | 4.61 | 0.491 | 4.78 | 1.7 | 3.24 | 0.898 | 2.38 | 0.181 | 1.85 | -0.634 | -1.2 | 2.99 | 4.85 | 2.21 | 5.06 | 1.56 | 4.02
CAAACTAGGTCAAAGTTCAAAGTCGAGCCAACCA | 7.56 | 6.56 | 5.94 | 5.99 | 2.08 | 7.43 | 13.3 | 10.7 | 12.3 | 12.8 | 8.26 | 8.92 | 2.7 | 3.37 | 3.22 | 6.38 | 5.12 | 7.88 | 1.43 | 5.27
CCGACTGGGTCAAGGTTACCATAACGCACAGCCA | 3.19 | 2.1 | 0.079 | 2.21 | -0.717 | 4.15 | 6.25 | 5.71 | 3.15 | 5.32 | 5.21 | 5.93 | 0.445 | -0.0986 | 1.69 | 2.17 | 0.366 | 2.76 | 0.448 | 3.62
CTTCAAAGTTCAAGGTAACGTAACAGAAAGCAGC | 5.99 | 5.87 | 3.59 | 3.5 | 1.19 | 4.48 | 2.86 | 3.83 | 1.15 | 2.43 | 0.401 | 1.36 | 0.994 | 1 | 2.93 | 4.18 | 2.67 | 3.32 | 1.72 | 5.1

— the supplement of paper PMC6555819
